# Experimental data taken from the supplement of paper PMC10849652.
# About 7,900 targets were measured; listed, in parts, are those with a hit and a random draw of the rest. About 0.6% of all pairs of compound and target were hits. Unmarked numbers belong to inactive results.
# Key:
# Experiment in all cases: log2 fold change, soluble protein after heating vs DMSO (PISA); higher = thermal stabilisation; K562 cells, 10 uM, 30 min; active = over 0.2 and 3.5 SD of the protein, either way, in both replicates (recomputed)
# erlotinib = compound: C#Cc1cccc(Nc2ncnc3cc(OCCOC)c(OCCOC)cc23)c1 [erlotinib]
# Method in brief: (§1)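 K562 cells at 2×10^6 cells/mL were exposed to 10 μM compound for 30 min, then aliquots were heated for 3 min across 48°C-58°C, pooled, and extracted in PBS containing 0.5% NP-40 at 4°C. The supernatant after 21,000xg for 90 min was taken as soluble protein and measured by TMTpro 16plex LC-MS/MS with channel sums equalised. Thermal stability is reported relative to control samples, with values from duplicates. Fold changes are given on a log2 scale.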
# [1] = compound: C/C(=N\NC(=O)C1=CC(=CC=C1)S(=O)(=O)N2CCOCC2)/C3=C(C=CC(=C3)Cl)O
# Method in brief: as §1
# [2] = compound: C1=CC(=C(C=C1Cl)C2=NC3=NC=CN=C3C(=N2)NC4=CC=NC=C4)F
# Method in brief: as §1
# [3] = compound: C1=CC(=CC=C1C2=NC3=C(N2)C=C(C=C3)C(=O)N)OC4=CC=C(C=C4)Cl
# Method in brief: as §1
# [4] = compound: C1=CC2=C(C=CC(=C2)/C=C\3/C(=O)NC(=NCC4=CC=CS4)S3)N=C1
# Method in brief: as §1
# [5] = compound: C1=CC2=NC=CN=C2C=C1/C=C/3\C(=O)NC(=O)S3
# Method in brief: as §1
# [6] = compound: C1=CC=C(C=C1)C2=NC(=C(N2)C3=CC=NC=C3)C4=CC(=C(C=C4)Cl)O
# Method in brief: as §1
# [7] = compound: C1=CC=C2C(=C1)C3=NNC4=CC=CC(=C43)C2=O
# Method in brief: as §1
# [8] = compound: C1CCN(C1)C(=O)NC2=CC=CC(=C2)NC3=NC=C(C(=N3)NCCC4=CN=CN4)Br
# Method in brief: as §1
# [9] = compound: C1CN(CCC1(CC2=CC=C(C=C2)Cl)N)C3=NC=NC4=C3C=CN4
# Method in brief: as §1
# IRAK-1-4 Inhibitor I = compound: C1COCCN1CCN2C3=CC=CC=C3N=C2NC(=O)C4=CC(=CC=C4)[N+](=O)[O-] [IRAK-1-4 Inhibitor I]
# Method in brief: as §1
# ibrutinib = compound: C=CC(=O)N1CCC[C@@H](n2nc(-c3ccc(Oc4ccccc4)cc3)c3c(N)ncnc32)C1 [ibrutinib]
# Method in brief: as §1
# [10] = compound: CC(=O)c1cnc2ccc(-c3cc(Cl)c(O)c(Cl)c3)nc2c1N[C@H]1CC[C@H](CN(C)C)CC1
# Method in brief: as §1
# ralimetinib = compound: CC(C)(C)Cn1c(N)nc2ccc(-c3[nH]c(C(C)(C)C)nc3-c3ccc(F)cc3)nc21 [ralimetinib]
# Method in brief: as §1
# [11] = compound: CC(C)(O)CC(=O)NCCn1ccc2ncnc(Nc3ccc(Oc4cccc(C(F)(F)F)c4)c(Cl)c3)c21
# Method in brief: as §1
# [12] = compound: CC(C)C1=C2N=C(C=C(N2N=C1)NCC3=CC=CC=C3)NCCCCCCN
# Method in brief: as §1
# [13] = compound: CC(C)C[C@@H](C=O)NC(=O)[C@H](CC(C)C)NC(=O)[C@H](CC(C)C)NC(=O)OCc1ccccc1
# Method in brief: as §1
# pinometostat = compound: CC(C)N(C[C@H]1O[C@@H](n2cnc3c(N)ncnc32)[C@H](O)[C@@H]1O)[C@H]1C[C@@H](CCc2nc3cc(C(C)(C)C)ccc3[nH]2)C1 [pinometostat]
# Method in brief: as §1
# [14] = compound: CC1=C(C(CC(=O)N1)C2=CC=C(C=C2)C(F)(F)F)C(=O)NC3=C(C=C4C(=C3)C=NN4)F
# Method in brief: as §1
# [15] = compound: CC1=C(C2=C(C=C1)C(=O)C3=CC=CC=C3N2CCCN)C
# Method in brief: as §1
# UniProt Q9Y5X3, sequence (Q9Y5X3 whole entry, looked up): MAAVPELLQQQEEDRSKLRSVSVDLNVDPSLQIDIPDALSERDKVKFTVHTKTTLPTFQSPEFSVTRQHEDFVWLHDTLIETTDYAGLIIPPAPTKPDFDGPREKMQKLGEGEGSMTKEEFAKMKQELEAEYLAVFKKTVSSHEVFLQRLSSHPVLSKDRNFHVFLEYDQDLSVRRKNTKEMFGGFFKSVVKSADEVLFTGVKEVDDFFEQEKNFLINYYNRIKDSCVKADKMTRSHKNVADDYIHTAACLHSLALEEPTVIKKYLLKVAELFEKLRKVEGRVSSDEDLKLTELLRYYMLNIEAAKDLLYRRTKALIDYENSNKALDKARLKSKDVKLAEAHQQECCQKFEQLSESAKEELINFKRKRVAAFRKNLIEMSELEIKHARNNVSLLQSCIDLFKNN
# UniProt P63165, sequence (P63165 whole entry, looked up): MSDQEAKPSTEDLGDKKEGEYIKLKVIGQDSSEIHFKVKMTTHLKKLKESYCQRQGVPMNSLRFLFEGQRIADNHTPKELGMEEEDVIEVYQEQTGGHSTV
# UniProt Q9BSF4, sequence (Q9BSF4 whole entry, looked up): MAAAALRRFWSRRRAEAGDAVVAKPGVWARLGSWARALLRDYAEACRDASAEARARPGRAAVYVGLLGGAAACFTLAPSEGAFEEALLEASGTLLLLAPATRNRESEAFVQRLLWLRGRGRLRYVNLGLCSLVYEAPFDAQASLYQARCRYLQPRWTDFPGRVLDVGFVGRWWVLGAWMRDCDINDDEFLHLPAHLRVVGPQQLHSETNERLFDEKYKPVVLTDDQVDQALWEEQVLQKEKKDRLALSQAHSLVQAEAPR
# UniProt Q969G3, sequence (Q969G3 whole entry, looked up): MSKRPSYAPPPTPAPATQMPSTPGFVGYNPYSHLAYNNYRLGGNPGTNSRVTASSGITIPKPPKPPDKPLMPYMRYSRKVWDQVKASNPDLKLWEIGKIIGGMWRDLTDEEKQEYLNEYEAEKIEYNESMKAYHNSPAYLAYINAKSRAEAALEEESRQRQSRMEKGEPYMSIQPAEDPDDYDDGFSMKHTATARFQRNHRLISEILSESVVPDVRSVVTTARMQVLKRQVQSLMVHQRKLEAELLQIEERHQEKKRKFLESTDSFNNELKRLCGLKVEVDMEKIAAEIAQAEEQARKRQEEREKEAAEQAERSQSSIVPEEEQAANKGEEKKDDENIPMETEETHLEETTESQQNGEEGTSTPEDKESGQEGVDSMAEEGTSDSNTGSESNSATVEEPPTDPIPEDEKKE
# UniProt Q13586, sequence (Q13586 whole entry, looked up): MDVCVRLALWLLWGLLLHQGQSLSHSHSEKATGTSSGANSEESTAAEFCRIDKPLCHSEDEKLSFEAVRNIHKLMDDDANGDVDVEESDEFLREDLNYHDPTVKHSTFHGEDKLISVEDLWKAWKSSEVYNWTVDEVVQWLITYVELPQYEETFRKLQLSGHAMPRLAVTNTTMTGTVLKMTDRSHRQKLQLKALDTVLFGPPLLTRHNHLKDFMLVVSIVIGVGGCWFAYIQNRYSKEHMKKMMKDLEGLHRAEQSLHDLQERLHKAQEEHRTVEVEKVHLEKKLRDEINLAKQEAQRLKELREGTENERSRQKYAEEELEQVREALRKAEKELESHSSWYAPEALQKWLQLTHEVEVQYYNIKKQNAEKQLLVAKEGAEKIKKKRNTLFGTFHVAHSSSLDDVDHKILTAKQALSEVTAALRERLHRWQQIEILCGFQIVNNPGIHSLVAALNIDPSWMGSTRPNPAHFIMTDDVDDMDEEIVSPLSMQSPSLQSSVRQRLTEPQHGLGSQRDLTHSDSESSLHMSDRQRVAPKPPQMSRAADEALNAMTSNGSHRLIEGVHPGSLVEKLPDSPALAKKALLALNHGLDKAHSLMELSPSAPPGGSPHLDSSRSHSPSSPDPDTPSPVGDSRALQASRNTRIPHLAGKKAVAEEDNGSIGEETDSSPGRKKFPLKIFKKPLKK
# UniProt Q5M775, sequence (Q5M775 whole entry, looked up): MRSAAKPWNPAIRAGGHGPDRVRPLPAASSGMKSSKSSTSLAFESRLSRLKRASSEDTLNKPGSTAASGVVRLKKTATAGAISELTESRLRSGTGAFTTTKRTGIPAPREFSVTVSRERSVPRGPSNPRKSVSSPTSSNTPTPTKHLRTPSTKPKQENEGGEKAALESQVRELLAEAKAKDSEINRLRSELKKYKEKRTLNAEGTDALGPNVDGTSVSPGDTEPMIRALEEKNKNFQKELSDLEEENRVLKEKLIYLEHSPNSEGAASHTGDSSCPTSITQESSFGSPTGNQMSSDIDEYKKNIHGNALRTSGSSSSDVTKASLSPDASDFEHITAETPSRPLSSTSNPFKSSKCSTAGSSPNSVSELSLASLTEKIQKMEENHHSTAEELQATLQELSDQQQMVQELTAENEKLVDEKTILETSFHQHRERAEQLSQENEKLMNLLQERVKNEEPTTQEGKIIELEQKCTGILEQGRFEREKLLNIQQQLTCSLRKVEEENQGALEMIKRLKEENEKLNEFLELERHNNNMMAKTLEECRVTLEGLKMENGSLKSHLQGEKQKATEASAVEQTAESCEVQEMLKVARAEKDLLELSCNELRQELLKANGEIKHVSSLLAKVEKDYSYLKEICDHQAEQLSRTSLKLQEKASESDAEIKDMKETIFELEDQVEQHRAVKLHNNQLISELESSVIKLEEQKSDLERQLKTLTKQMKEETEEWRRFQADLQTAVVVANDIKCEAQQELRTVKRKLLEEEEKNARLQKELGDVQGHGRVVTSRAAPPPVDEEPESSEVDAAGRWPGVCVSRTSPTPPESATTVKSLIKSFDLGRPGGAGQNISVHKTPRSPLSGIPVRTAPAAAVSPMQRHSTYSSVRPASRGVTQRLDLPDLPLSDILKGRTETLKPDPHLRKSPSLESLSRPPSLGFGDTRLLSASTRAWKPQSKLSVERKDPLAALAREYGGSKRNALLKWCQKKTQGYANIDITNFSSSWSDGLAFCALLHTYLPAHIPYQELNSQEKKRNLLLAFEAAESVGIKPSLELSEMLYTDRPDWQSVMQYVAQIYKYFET
# UniProt Q9Y2H1, sequence (Q9Y2H1 whole entry, looked up): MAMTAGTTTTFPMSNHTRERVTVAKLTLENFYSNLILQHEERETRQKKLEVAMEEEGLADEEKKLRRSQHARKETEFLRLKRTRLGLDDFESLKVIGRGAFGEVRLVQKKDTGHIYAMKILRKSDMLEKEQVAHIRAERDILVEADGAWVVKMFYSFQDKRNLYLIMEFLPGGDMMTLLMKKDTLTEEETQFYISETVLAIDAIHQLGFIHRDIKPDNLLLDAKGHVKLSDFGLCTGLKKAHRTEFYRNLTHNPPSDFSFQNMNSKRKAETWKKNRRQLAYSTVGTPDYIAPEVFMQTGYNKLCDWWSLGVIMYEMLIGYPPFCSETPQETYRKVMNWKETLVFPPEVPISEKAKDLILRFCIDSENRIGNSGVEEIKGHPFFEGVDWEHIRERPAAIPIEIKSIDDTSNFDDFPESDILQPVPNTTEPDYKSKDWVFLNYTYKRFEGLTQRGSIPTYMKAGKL
# UniProt P12235, sequence (P12235 whole entry, looked up): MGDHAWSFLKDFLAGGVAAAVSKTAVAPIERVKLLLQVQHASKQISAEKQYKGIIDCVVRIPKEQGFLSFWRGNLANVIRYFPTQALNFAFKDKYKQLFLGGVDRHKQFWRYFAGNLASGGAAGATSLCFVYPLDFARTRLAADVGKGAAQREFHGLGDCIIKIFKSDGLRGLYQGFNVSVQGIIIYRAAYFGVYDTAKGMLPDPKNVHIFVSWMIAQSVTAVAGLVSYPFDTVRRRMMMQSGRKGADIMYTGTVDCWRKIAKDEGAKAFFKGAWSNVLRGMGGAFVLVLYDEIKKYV
# UniProt Q15527, sequence (Q15527 whole entry, looked up): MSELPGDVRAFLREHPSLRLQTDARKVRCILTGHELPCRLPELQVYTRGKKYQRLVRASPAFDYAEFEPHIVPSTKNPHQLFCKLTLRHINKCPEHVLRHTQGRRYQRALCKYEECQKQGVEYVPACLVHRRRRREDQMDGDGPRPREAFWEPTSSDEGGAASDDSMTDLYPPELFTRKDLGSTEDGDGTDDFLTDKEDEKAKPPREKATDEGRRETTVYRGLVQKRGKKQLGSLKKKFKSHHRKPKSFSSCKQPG
# UniProt Q96QD8, sequence (Q96QD8 whole entry, looked up): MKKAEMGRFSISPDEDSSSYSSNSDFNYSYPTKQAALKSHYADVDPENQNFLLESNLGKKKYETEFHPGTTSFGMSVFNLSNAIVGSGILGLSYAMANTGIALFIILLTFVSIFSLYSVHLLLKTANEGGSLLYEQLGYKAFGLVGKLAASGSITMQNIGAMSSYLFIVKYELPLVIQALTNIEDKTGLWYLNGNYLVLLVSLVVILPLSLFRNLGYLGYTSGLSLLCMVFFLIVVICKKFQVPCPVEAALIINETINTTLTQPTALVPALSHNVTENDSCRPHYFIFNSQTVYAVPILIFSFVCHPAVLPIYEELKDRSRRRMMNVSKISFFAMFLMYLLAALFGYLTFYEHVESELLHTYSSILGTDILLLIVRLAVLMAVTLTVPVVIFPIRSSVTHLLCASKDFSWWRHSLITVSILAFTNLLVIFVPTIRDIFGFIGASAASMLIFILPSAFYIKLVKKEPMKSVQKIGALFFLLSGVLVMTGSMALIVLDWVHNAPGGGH
# UniProt Q15796, sequence (Q15796 whole entry, looked up): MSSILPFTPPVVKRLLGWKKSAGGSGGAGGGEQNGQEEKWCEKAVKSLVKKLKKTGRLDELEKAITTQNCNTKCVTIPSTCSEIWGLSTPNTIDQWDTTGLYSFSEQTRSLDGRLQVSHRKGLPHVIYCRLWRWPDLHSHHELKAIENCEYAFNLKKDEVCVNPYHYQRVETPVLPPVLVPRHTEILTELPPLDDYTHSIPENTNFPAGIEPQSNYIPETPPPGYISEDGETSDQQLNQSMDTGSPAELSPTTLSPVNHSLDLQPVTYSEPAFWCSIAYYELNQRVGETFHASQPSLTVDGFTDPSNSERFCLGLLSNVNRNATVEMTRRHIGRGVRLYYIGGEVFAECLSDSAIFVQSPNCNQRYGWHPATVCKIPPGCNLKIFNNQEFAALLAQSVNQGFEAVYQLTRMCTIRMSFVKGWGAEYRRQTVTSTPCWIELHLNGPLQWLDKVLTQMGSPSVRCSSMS
Target,log2 fold change (erlotinib),log2 fold change [1],log2 fold change [2],log2 fold change [3],log2 fold change [4],log2 fold change [5],log2 fold change [6],log2 fold change [7],log2 fold change [8],log2 fold change [9],log2 fold change (IRAK-1-4 Inhibitor I),log2 fold change (ibrutinib),log2 fold change [10],log2 fold change (ralimetinib),log2 fold change [11],log2 fold change [12],log2 fold change [13],log2 fold change (pinometostat),log2 fold change [14],log2 fold change [15]
STK38L (UniProt Q9Y2H1),-0.005,0.018,0.05,0.031,-0.015,0.046,-0.368,0.102,0.008,-0.041,-0.084,-0.048,-0.181,-0.577,-0.035,-0.148,0.385,0.051,0.013,-0.023
SLC38A2 (UniProt Q96QD8),-0.093,0.075,0.01,0.003,-0.039,0.093,0.055,0,-0.009,0.048,0.018,0.022,-0.057,-0.097,-0.12,-0.28 (active),0.102,-0.053,0.019,0.01
SPECC1 (UniProt Q5M775),0.044,-0.002,0.022,0,0.056,0.02,-0.208,-0.023,0.026,0.012,0.01,-0.068,-0.035,-0.107,0.025,0.08,0.003,-0.25,0.048,-0.01
STRN (UniProt O43815),-0.03,0,0.033,0.013,-0.008,0.005,0.213 (active),0.025,-0.124,0.053,0.029,0.073,-0.046,0.13,-0.023,0.03,-0.066,-0.002,-0.037,0
STIM1 (UniProt Q13586),-0.015,0.01,0.043,0.014,0.039,-0.007,-0.025,-0.067,-0.003,0.016,0.006,0.007,-0.06,-0.036,-0.067,-0.33 (active),0.034,-0.011,0.006,0.067
SNX5 (UniProt Q9Y5X3),0.033,0.09,0.042,0.022,0.057,-0.024,-0.05,-0.038,0.077,-0.009,0.042,0.019,-0.167,-0.038,-0.304 (active),-0.224,0.005,0.027,0.018,-0.026
SMAD2 (UniProt Q15796),0.061,0.087,-0.065,0.04,0.069,-0.004,-0.05,-0.045,-0.034,0.019,-0.145,0.05,-0.091,-0.069,-0.088,-0.015,0.124,-0.125,-0.192,0.079
TIMM29 (UniProt Q9BSF4),0.028,0.042,0.049,-0.025,0.064,0.018,-0.035,-0.024,0.037,0.011,-0.202,0.024,-0.014,-0.101,0.008,0.071,-0.031,0.444 (active),-0.004,-0.052
TFRC (UniProt P02786),0.002,0.017,0.022,0.006,0.037,0.027,0.023,-0.011,0.006,0.055,0.058,0.026,-0.023,-0.005,0.001,-0.032,-0.005,-0.02,0.001,-0.03
SSR4 (UniProt P51571),-0.016,0.055,0.041,0.051,0.059,0.007,-0.031,-0.002,0,-0.025,0.003,0.032,-0.033,0.049,-0.034,-0.03,0.032,-0.028,-0.015,0.09
SUMO1 (UniProt P63165),-0.126,0.167,0.006,-0.06,0.182,0.043,0.045,-0.06,0.211,0.033,-0.079,-0.007,-0.077,0.053,0.139,-0.065,0.01,0.022,0.042,-0.125
SLC25A4 (UniProt P12235),0.007,-0.016,0.035,-0.009,-0.004,0.042,0.045,-0.076,-0.019,0.021,0.032,0.068,0.016,-0.007,0.009,0.089,0.004,-0.02,-0.031,-0.013
SURF2 (UniProt Q15527),0.021,-0.067,0.039,-0.03,-0.068,0.113,-0.057,0.027,-0.043,0.009,0.071,0.004,-0.043,-0.117,-0.014,0.131,0.022,0.01,-0.036,-0.238 (active)
TIMM13 (UniProt Q9Y5L4),0.018,0,0.315,0,0.003,0.111,0.063,-0.005,-0.025,-0.006,-0.031,0.012,0.01,-0.008,-0.145,0.048,-0.085,-0.092,0.018,0.092
SMARCE1 (UniProt Q969G3),0.101,0.04,0.017,0,0.009,0,0.001,-0.057,0.075,-0.127,-0.29,0.185,-0.006,0.163,-0.043,-0.128,-0.037,-0.031,0.21,-0.091
